{"source": "the supplement of paper PMC8728848", "binders": {"B1": {"name": "AAL (Agrocybe aegerita), Q6WY08 (protein)", "chain": "MQGVNIYNISAGTSVDLAAPVTTGDIVTFFSSALNLNAGAGNPNNTTLNLFAENGAYLLHIAHRLQENVIIFNSRQPDGPWLVEQRVSDVANQFAGIDGKAMVTVFDHGDKYQVVINEKTVIQYTKQISGLTLSLSYNATEETSIFSTVVEAVTYTGLALEHHHHHH"}}, "assay_in_all_cases": "glycan array binding signal (z-score within array); higher = stronger binding", "conditions_in_all_cases": "glycan notation: IUPAC condensed, linker removed; mutation: F63H", "key": {"[1]": {"molecular_target": "Fuc(a1-2)Gal(b1-3)GalNAc", "method_in_brief": "(§1)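 Arrays were curated from the Consortium for Functional Glycomics database, 3228 in total, and kept only where the protein sequence was available. Binding is expressed as a within-array Z-score. This score was averaged across arrays of the same protein sequence at different concentrations or buffers and across linkers, and negative values can be read as non-binding.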"}, "[2]": {"molecular_target": "Fuc(a1-2)Gal(b1-3)GalNAc(b1-3)Gal(a1-4)Gal(b1-4)Glc", "method_in_brief": "as §1"}, "[3]": {"molecular_target": "Fuc(a1-2)Gal(b1-3)GlcNAc(b1-3)Gal(b1-4)Glc", "method_in_brief": "as §1"}, "[4]": {"molecular_target": "Fuc(a1-2)Gal(b1-3)GlcNAc(b1-3)[Neu5Ac(a2-6)Gal(b1-4)GlcNAc(b1-6)]Gal(b1-4)Glc", "method_in_brief": "as §1"}, "[5]": {"molecular_target": "Fuc(a1-2)Gal(b1-4)GlcNAc(b1-3)Gal(b1-4)GlcNAc(b1-3)Gal(b1-4)GlcNAc", "method_in_brief": "as §1"}, "[6]": {"molecular_target": "Fuc(a1-2)[GalNAc(b1-3)]Gal", "method_in_brief": "as §1"}, "[7]": {"molecular_target": "Fuc(a1-3)GlcNAc", "method_in_brief": "as §1"}, "[8]": {"molecular_target": "Fuc(a1-3)[GalNAc(b1-4)]GlcNAc6S", "method_in_brief": "as §1"}, "[9]": {"molecular_target": "Gal(a1-3)Gal", "method_in_brief": "as §1"}, "[10]": {"molecular_target": "Gal(a1-3)Gal(b1-4)GlcNAc", "method_in_brief": "as §1"}, "[11]": {"molecular_target": "Gal(a1-3)Gal(b1-4)GlcNAc(b1-6)GalNAc", "method_in_brief": "as §1"}, "[12]": {"molecular_target": "Gal(a1-4)Gal(b1-4)GlcNAc(b1-2)Man(a1-3)[Gal(a1-4)Gal(b1-4)GlcNAc(b1-2)Man(a1-6)]Man(b1-4)GlcNAc(b1-4)GlcNAc", "method_in_brief": "as §1"}, "[13]": {"molecular_target": "Gal(b1-3)Gal(b1-4)GlcNAc", "method_in_brief": "as §1"}, "[14]": {"molecular_target": "Gal(b1-3)GalNAc", "method_in_brief": "as §1"}, "[15]": {"molecular_target": "Gal(b1-3)GalNAc(a1-3)[Fuc(a1-2)]Gal(b1-4)Glc", "method_in_brief": "as §1"}, "[16]": {"molecular_target": "Gal(b1-3)GalNAc(a1-3)[Fuc(a1-2)]Gal(b1-4)GlcNAc", "method_in_brief": "as §1"}, "[17]": {"molecular_target": "Gal(b1-3)GalNAc(b1-4)Gal(b1-4)Glc", "method_in_brief": "as §1"}, "[18]": {"molecular_target": "Gal(b1-3)GlcNAc(a1-3)Gal(b1-4)GlcNAc", "method_in_brief": "as §1"}, "[19]": {"molecular_target": "Gal(b1-3)GlcNAc(b1-3)Gal(b1-4)GlcNAc(b1-3)Gal(b1-4)GlcNAc(b1-2)[Gal(b1-3)GlcNAc(b1-3)Gal(b1-4)GlcNAc(b1-3)Gal(b1-4)GlcNAc(b1-6)]Man(a1-6)[Gal(b1-3)GlcNAc(b1-3)Gal(b1-4)GlcNAc(b1-3)Gal(b1-4)GlcNAc(b1-2)Man(a1-3)]Man(b1-4)GlcNAc(b1-4)[Fuc(a1-6)]GlcNAc", "method_in_brief": "as §1"}, "[20]": {"molecular_target": "Gal(b1-3)GlcNAc(b1-6)GalNAc", "method_in_brief": "as §1"}, "[21]": {"molecular_target": "Gal(b1-4)GlcNAc(b1-2)Man(a1-3)[Gal(b1-4)GlcNAc(b1-2)Man(a1-6)][Gal(b1-4)GlcNAc(b1-4)]Man(b1-4)GlcNAc(b1-4)[Fuc(a1-6)]GlcNAc", "method_in_brief": "as §1"}, "[22]": {"molecular_target": "Gal(b1-4)GlcNAc(b1-2)Man(a1-6)[GlcNAc(b1-2)Man(a1-3)]Man(b1-4)GlcNAc(b1-4)GlcNAc", "method_in_brief": "as §1"}, "[23]": {"molecular_target": "Gal(b1-4)GlcNAc(b1-2)[Gal(b1-4)GlcNAc(b1-6)]Man(a1-6)[GlcNAc(b1-4)][Gal(b1-4)GlcNAc(b1-2)Man(a1-3)]Man(b1-4)GlcNAc(b1-4)GlcNAc", "method_in_brief": "as §1"}, "[24]": {"molecular_target": "Gal(b1-4)GlcNAc(b1-2)[Gal(b1-4)GlcNAc(b1-6)]Man(a1-6)[GlcNAc(b1-4)][Gal(b1-4)GlcNAc(b1-2)[Gal(b1-4)GlcNAc(b1-4)]Man(a1-3)]Man(b1-4)GlcNAc(b1-4)[Fuc(a1-6)]GlcNAc", "method_in_brief": "as §1"}, "[25]": {"molecular_target": "Gal(b1-4)GlcNAc(b1-3)Gal(b1-4)GlcNAc(b1-3)Gal(b1-4)GlcNAc(b1-2)Man(a1-3)[Gal(b1-4)GlcNAc(b1-3)Gal(b1-4)GlcNAc(b1-3)Gal(b1-4)GlcNAc(b1-2)Man(a1-6)]Man(b1-4)GlcNAc(b1-4)[Fuc(a1-6)]GlcNAc", "method_in_brief": "as §1"}, "[26]": {"molecular_target": "Gal(b1-4)GlcNAc(b1-3)Gal(b1-4)GlcNAc(b1-3)Gal(b1-4)GlcNAc(b1-3)Gal(b1-4)GlcNAc(b1-3)Gal(b1-4)GlcNAc(b1-2)Man(a1-3)[Gal(b1-4)GlcNAc(b1-3)Gal(b1-4)GlcNAc(b1-3)Gal(b1-4)GlcNAc(b1-3)Gal(b1-4)GlcNAc(b1-3)Gal(b1-4)GlcNAc(b1-2)Man(a1-6)]Man(b1-4)GlcNAc(b1-4)[Fuc(a1-6)]GlcNAc", "method_in_brief": "as §1"}, "[27]": {"molecular_target": "Gal(b1-4)GlcNAc(b1-3)Gal(b1-4)GlcNAc(b1-3)Gal(b1-4)GlcNAc(b1-3)Gal(b1-4)GlcNAc(b1-3)Gal(b1-4)GlcNAc(b1-3)Gal(b1-4)GlcNAc(b1-2)Man(a1-3)[Gal(b1-4)GlcNAc(b1-3)Gal(b1-4)GlcNAc(b1-3)Gal(b1-4)GlcNAc(b1-3)Gal(b1-4)GlcNAc(b1-3)Gal(b1-4)GlcNAc(b1-3)Gal(b1-4)GlcNAc(b1-2)Man(a1-6)]Man(b1-4)GlcNAc(b1-4)GlcNAc", "method_in_brief": "as §1"}, "[28]": {"molecular_target": "Gal(b1-4)GlcNAc(b1-3)Gal(b1-4)GlcNAc(b1-3)GalNAc", "method_in_brief": "as §1"}, "[29]": {"molecular_target": "Gal(b1-4)GlcNAc(b1-3)Gal(b1-4)GlcNAc(b1-3)[Gal(b1-4)GlcNAc(b1-3)Gal(b1-4)GlcNAc(b1-6)]GalNAc", "method_in_brief": "as §1"}, "[30]": {"molecular_target": "Gal(b1-4)GlcNAc(b1-3)GalNAc", "method_in_brief": "as §1"}, "[31]": {"molecular_target": "Gal(b1-6)Gal", "method_in_brief": "as §1"}, "[32]": {"molecular_target": "Gal3S(b1-3)GlcNAc", "method_in_brief": "as §1"}}, "note": "Many of the other results were omitted from the sample, so the strongest signals are more common in it than they were.", "data": [{"binder": "B1", "values": [{"measurement": "glycan array binding signal (z-score)", "setting": "[1]", "result": -0.198}, {"measurement": "glycan array binding signal (z-score)", "setting": "[2]", "result": -0.075}, {"measurement": "glycan array binding signal (z-score)", "setting": "[3]", "result": -0.394}, {"measurement": "glycan array binding signal (z-score)", "setting": "[4]", "result": 0.013}, {"measurement": "glycan array binding signal (z-score)", "setting": "[5]", "result": -0.151}, {"measurement": "glycan array binding signal (z-score)", "setting": "[6]", "result": -0.544}, {"measurement": "glycan array binding signal (z-score)", "setting": "[7]", "result": -0.394}, {"measurement": "glycan array binding signal (z-score)", "setting": "[8]", "result": -0.005}, {"measurement": "glycan array binding signal (z-score)", "setting": "[9]", "result": -0.04}, {"measurement": "glycan array binding signal (z-score)", "setting": "[10]", "result": -0.342}, {"measurement": "glycan array binding signal (z-score)", "setting": "[11]", "result": -0.072}, {"measurement": "glycan array binding signal (z-score)", "setting": "[12]", "result": 0.969}, {"measurement": "glycan array binding signal (z-score)", "setting": "[13]", "result": -0.287}, {"measurement": "glycan array binding signal (z-score)", "setting": "[14]", "result": -0.177}, {"measurement": "glycan array binding signal (z-score)", "setting": "[15]", "result": -0.298}, {"measurement": "glycan array binding signal (z-score)", "setting": "[16]", "result": -0.341}, {"measurement": "glycan array binding signal (z-score)", "setting": "[17]", "result": -0.435}, {"measurement": "glycan array binding signal (z-score)", "setting": "[18]", "result": 0.927}, {"measurement": "glycan array binding signal (z-score)", "setting": "[19]", "result": 0.029}, {"measurement": "glycan array binding signal (z-score)", "setting": "[20]", "result": 0.316}, {"measurement": "glycan array binding signal (z-score)", "setting": "[21]", "result": -0.332}, {"measurement": "glycan array binding signal (z-score)", "setting": "[22]", "result": -0.263}, {"measurement": "glycan array binding signal (z-score)", "setting": "[23]", "result": 4.37}, {"measurement": "glycan array binding signal (z-score)", "setting": "[24]", "result": -0.265}, {"measurement": "glycan array binding signal (z-score)", "setting": "[25]", "result": 1.22}, {"measurement": "glycan array binding signal (z-score)", "setting": "[26]", "result": -0.033}, {"measurement": "glycan array binding signal (z-score)", "setting": "[27]", "result": 0.376}, {"measurement": "glycan array binding signal (z-score)", "setting": "[28]", "result": -0.163}, {"measurement": "glycan array binding signal (z-score)", "setting": "[29]", "result": 0.226}, {"measurement": "glycan array binding signal (z-score)", "setting": "[30]", "result": -0.105}, {"measurement": "glycan array binding signal (z-score)", "setting": "[31]", "result": -0.264}, {"measurement": "glycan array binding signal (z-score)", "setting": "[32]", "result": -0.185}]}]}
